Compounds without any hit were thinned out: in the full panel of roughly 83,000, 20% have a hit.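 The endpoint reported here, percent growth, reads 100 for growth as untreated, 0 for no net growth and -100 for all cells dead.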 Unmarked numbers belong to inactive results. The source made the active and inactive calls. The calls were made as follows: active = growth percent below 10; inactive = the rest.

The assay concerns HL-60(TB) leukemia. In words: NCI-60 one-dose screen, 48 h (100 = growth as untreated, 0 = no growth, -100 = all killed). The settings on record: 10 µM unless noted.

Take `CN(C(=O)NCc1cccc(F)c1Cl)[C@H](COC(=O)Nc1cc2ccccc2cn1)CC(O)CO` (stereo partly drawn): the growth is 90.5%.
In the case of `Nc1ncc(-c2ccc(C(F)(F)F)cc2)c(NC2CCCCCC2)n1` it was 16.8%.
Take `CC(=O)c1ccc(-n2cc(CN3CCN(c4cc5c(cc4F)c(=O)c(C(=O)O)cn5C4CC4)CC3)nn2)cc1`: the growth is 99%.
Then `CCN1C(=O)CC(SC2CC(=O)N(CC)C2=O)C1=O` (stereo not drawn), with 79.9%.
On to `COc1ccc(NC2=C(Sc3nc(C)cc(C)n3)C(=O)N(Cc3ccccc3)C2=O)cc1Cl`, for which the growth was 58.8% [30 µM].
Then `Cc1ccc(-[n+]2c3cc(N)c(C)cc3nc3cc(C)c(Nc4ccccc4)cc32)cc1`, with -20.6% (active); and `CC(=O)c1ccc(NCn2nc(-c3ccc(Cl)cc3)oc2=S)cc1`, with 88.9%; and `COc1ccc(-c2nnc(SCC(=O)Nc3ccc(C(=O)/C=C/c4cc(OC)c(OC)c(OC)c4)cc3)n2-c2ccccc2)cc1OC`, with 46.1% [100 µM].
In the case of `CC(=O)OC[C@H](O)[C@@]1(O)CC[C@H]2[C@@H]3CCC4=CC(=O)CC[C@]4(C)[C@H]3[C@@H](O)C[C@@]21C` it was 101%; in that of `CC(=O)OC[C@]12CC[C@@H]([C@@H](C)C(N)=O)[C@@H]1[C@H]1CC[C@@H]3[C@@]4(C)CC[C@H](OC(C)=O)C(C)(C)[C@@H]4CC[C@@]3(C)[C@]1(C)CC2`, -23.1% [100 µM] (active); in that of `CCCC1OC(c2ccc(C(C)C)cc2)OCC1CC` (stereo not drawn), 92.7%.
As to `COc1ccc(/C=C/C(=O)c2ccc(NC(=O)c3cc4cc5ccccc5nc4s3)cc2)cc1OC`, the growth is 92.5%.
Then `CCN(CC)CCNc1ncnc2c1cnn2-c1ccc(Cl)cc1`, with 39.1%.
As for `COC(=O)c1c(C)nc(C)c2c1C(=O)C(Br)=C(NCCN1CCOCC1)C2=O`, the growth is 61.9%.
Then `N#C/C(=C\C=C\c1ccc(-c2cc(Cl)ccc2Cl)o1)c1nc2ccccc2s1`, with 97.7%.
Then `O=CN1N=C(c2ccc(Nc3ccnc4cc(Cl)ccc34)cc2)CC1c1ccccc1` (stereo not drawn), with -25.8% (active).
Then `COc1cc(/C=C/c2cc(O)c(C(C)=O)c(O)c2)cc2c1O[C@]1(C)CC[C@@H](O)C(C)(C)[C@H]1C2`, with 28.1%; and `CCCCN1CCCCn2c1nc1c2c(=O)n(C)c(=O)n1C`, with 108%; and `COc1cc(N)c2ncccc2c1SC`, with 107%.
Regarding `CNC(=O)c1cc(Oc2ccc(NC(=O)c3[nH]c(SC)nc3-c3ccc(F)cc3)cc2)ccn1`, the growth is 78.6%.
On to `CC(C)NC(=O)OCc1c(COC(=O)NC(C)C)c(-c2ccc(Cl)c(Cl)c2)n2c1SCC2`, for which the growth is 7.43% (active).
Then `O=C(N=Nc1c(O)[nH]c2ccccc12)c1oc2ccccc2c1CN1CCN(c2ccccc2)CC1`, with 49.8%.
Then `C=CCOc1ccc2c(c1)CC[C@@H]1[C@@H]2CC[C@@]2(C)[C@H]1CC[C@]2(C)O`, with 74.6%; and `O=S(=O)(O)c1ccc(F)cc1`, with 93.8%; and `O=[N+]([O-])c1ccc(/C=N\Nc2ccccc2)cc1`, with 94.6%.
For `Cc1ccc(-c2nn(C)c(=O)c3noc(-c4ccc(C)cc4)c23)cc1`, the growth is 29.3%.
In the case of `CCOCc1nc2ccccc2c(=O)[nH]1` it was 107%; in that of `CC[C@@H]1C(=O)N(C)c2cnc(Nc3ccc(C(=O)NC4CCC(N5CCN(CC6CC6)CC5)CC4)cc3OC)nc2N1C(C)C` (stereo partly drawn), -48.5% (active); in that of `Cc1ccc(S(=O)(=O)N/N=C/C2(c3ccccc3)CC2)cc1`, 98.7%.
Then `COc1ccc2c(c1)CC[C@@H]1[C@@H]2CC[C@]2(C)C3C(=CCC4C(=O)N(c5ccccc5)C(=O)C43)C[C@@H]12` (stereo partly drawn), with 81.6%; and `COc1cc(/C=C/c2cc(/C=C/c3ccc(O)c(OC)c3)nc(N)n2)ccc1O`, with 3.67% (active).
As to `COc1cccc(OC)c1C(=O)N[C@@H]1C(=O)N2[C@@H]1SC(C)(C)[C@@H]2C(=O)O`, the growth is 94.3%.
Then `COc1cc(C=O)ccc1Oc1ccc([N+](=O)[O-])cc1[N+](=O)[O-]`, with 95.1%; and `OCc1cc(CN2CCCCC2)c(O)c2ncccc12`, with 33.2%; and `Cc1ccc(C2CC(c3cccc(Nc4ccncc4)c3)=Nc3c(N)nc(N)nc3N2)cc1` (stereo not drawn), with 33.7%.
Turning to `Brc1ccc(Oc2ccc(Nc3ncnc4onc(-c5ccccc5)c34)cc2)cc1`, the growth was 101%.
Then `COc1ccc(CCl)c(C)c1OC`, with 99%; and `Cn1cc(-c2nc(-c3cn(C)c4ncccc34)cs2)c2ccccc21`, with 28.4%.
Then `CCOC(=O)Nc1ccc2nc(Sc3ccc(Cl)cc3)sc2c1`, with 10.1%; and `C=C1C(=O)O[C@H]2[C@H]1CC/C(COC(=O)NCc1ccc(Cn3c(=O)sn(CCCC)c3=O)cc1)=C\CC[C@@]1(C)O[C@@H]21`, with -33.2% (active).
As to `NS(=O)(=O)c1ccc(-n2nc(C(=O)N/N=C\c3ccc(F)cc3)cc2-c2ccc(Br)cc2)cc1`, the growth is 71%.
In the case of `O=S(=O)(Nc1cc(Sc2cccc3cccnc23)c(O)c2ccccc12)c1ccc(F)cc1`, the growth was -21.9% (active).
In the case of `CCCC1(c2ccccc2)NC(=O)NC1=O` (stereo not drawn) it was 144%.
In the case of `CCCN=C1NC(=O)/C(=C/c2nc(-c3ccc(OC)cc3)n3ccccc23)S1` it was 79.8%; in that of `O=C(Nc1cc(Cl)ccc1O)c1ccccc1Nc1ccnc(C(F)(F)F)c1`, -38.1% (active).
In the case of `COc1cc2nc(NC3CCC3)nc(NC3CCN(C(C)C)CC3)c2cc1OC` it was 4.58% (active).
Regarding `Cc1cc(Nc2ccc(OCc3ccccc3)cc2)nc2cc(O)ccc12`, the growth was -44.4% (active).
On to `COc1cccc(-c2nn(-c3ccccc3)cc2-c2ccnc(NCCNC(=O)Nc3ccccc3)c2)c1`, for which the growth is 19.9%.
Then `CC(C)(C)N1CC(OC(N)=O)C1`, with 110%; and `CCOC(=O)c1cc(C(=O)c2ccc(OC)c(OC)c2)n2c1ccc1ccc3cccnc3c12`, with 3.73% (active); and `Cn1c2c(Cl)c(Cl)ccc2c2c(C#N)c[nH]c(=O)c21`, with 107%.
Turning to `COc1ccc(C(=O)/C=C/c2sc(Cl)nc2Cl)cc1`, the growth was 32.3%.
In the case of `FC(F)c1nc2ccccc2n1-c1nc(N2CCOCC2)nc(N2CCOCC2)n1` it was 15.1%; in that of `O=C1OC(/C=C/c2ccccc2)=NC/1=C/c1ccccc1[N+](=O)[O-]`, 96.2%.
In the case of `CCOc1nc(-c2ccccc2)cc2c(O)c(C(=O)NC(C)C)[nH]c(=O)c12` it was 168%; in that of `O=C1NC(=O)[C@@H](c2cn3c4c(cccc24)CCC3)[C@@H]1c1c[nH]c2ccccc12`, -21% (active); in that of `COc1ccc(-c2ccc(=O)oc2-c2cc(OC)c(OC)c(OC)c2)cc1O`, -55.6% (active).
For `O=[N+]([O-])c1cnc(N2CCN(CC3CC3)CC2)nc1N1CCN(CC2CC2)CC1`, the growth is 99.2%.
In the case of `Cc1cc2nc3ccc(N=Nc4ccc(N(C)C)cc4)cc3n(-c3ccccc3)c-2cc1=N`, the growth was -2.79% (active).
In the case of `CC(C)(C)n1cc(-c2ccnc(NCCCNS(=O)(=O)c3cccc4ccccc34)c2)c(-c2cccc(O)c2)n1`, the growth is 25.4%.
In the case of `N#Cc1c(Nc2ccc(N3CCOCC3)cc2)nc(SCC(=O)c2ccc(Br)cc2)nc1-c1ccccc1` it was 86.2%; in that of `COc1ccc2c(c1)Oc1nc(N)c(C#N)c(N)c1C2Sc1ccc(SC)cc1` (stereo not drawn), -22.3% (active).
Then `COc1c(C2CC(=O)Nc3c2c(C)nn3-c2nc3ccccc3[nH]2)cc2c(c1OC)OCO2` (stereo not drawn), with 20.7%; and `Cc1oc2nc[nH]c(=O)c2c1C(=O)/C=C/c1ccc(Br)cc1`, with -4.98% (active).
Regarding `COc1ccccc1NC(=O)Nc1ccc(-c2nc3ccccc3o2)cc1`, the growth is 88.5%.
In the case of `COc1ccc2cc(C(C)C(=O)Nc3ccc(S(=O)(=O)Nc4cc(C)on4)cc3)ccc2c1` (stereo not drawn) it was 143%.
Then `COc1ccc(C2C3CCc4ccccc4C3=NN2C(=O)c2cc(OC)c(OC)c(OC)c2)cc1O` (stereo not drawn), with 84.7%; and `COc1cc2nn(-c3ccccc3N)nc2cc1OC`, with 102%; and `O=C(CSc1nccc(Nc2ccc(S(=O)(=O)Nc3nccs3)cc2)n1)c1ccc(F)cc1`, with 104%.
`COc1cc(Br)c(OC)cc1Br`: the growth is 109%.
In the case of `O=C(N/N=C/[C@@H](O)[C@H](O)[C@H](O)CO)c1ccc(NC(=O)c2cccnc2)cc1` it was 99.4%; in that of `CCc1cc2n(n1)-c1ncc(C(=O)OC)cc1Oc1ccccc1-2`, 105%.
`Cc1ccc2nc(-c3ccc(OCC(=O)N=Nc4c(O)[nH]c5ccccc45)cc3)[nH]c2c1`: the growth was 88.9%.
In the case of `Cc1cn(-c2nc3c(c(NCc4ccccc4)n2)COCC3)c2cccc(C(N)=O)c12` it was 71.1% [0.5 µM].
`COc1ccc(-c2cc(-c3cc(OC)ccc3OC)nc(N)c2C#N)cc1`: the growth was 90.4%.
In the case of `CCCCn1c(-c2ccc(C(=O)O/N=C(\N)c3ccc(OC)cc3)cc2)nc(-c2ccccc2)c1-c1ccccc1`, the growth was -62.5% (active).
In the case of `CCOC(=O)c1cnc2ccc(Br)cc2c1Nc1cccc(S(=O)(=O)NC)c1` it was 119%; in that of `Cn1cc(-c2csc(-c3cn(CCCN4CCOCC4)c4ccc(F)cc34)n2)c2cccnc21`, 69.9%; in that of `O=C(c1ccc(Cl)cc1)c1no[n+]([O-])c1C(=O)c1ccc(Cl)cc1`, -27.9% (active).
Turning to `O=C1OC(c2ccc(Cl)c(Cl)c2)=C/C1=C/c1cccc([N+](=O)[O-])c1`, the growth was 103%.
As for `Cc1nc2c(=O)nc3s/c(=C\c4ccco4)c(=O)n3c2nc1C`, the growth is 98%.
As to `CC1(c2ccccc2)NC(=O)NC1=O` (stereo not drawn), the growth was 104%.
Turning to `COC(c1ccc2ccccc2c1)C(C)C(F)F` (stereo not drawn), the growth is 103%.

(Values after PubChem BioAssay (NCI).)
